The values that follow come from PubChem BioAssay (NCI).

A short description of assay [1]: NCI Yeast Anticancer Drug Screen. Data for the rad50 strain (AID 155).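 Also: 0% = growth of vehicle-only cultures of the same strain.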 The settings on record: S. cerevisiae rad50 strain growth inhibition; at 50.0 µM; hits give high values. An outline of the steps:
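Growth of the mutant yeast was measured after compound exposure and referenced to vehicle-treated cultures.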

The nature of assay [2]: NCI Yeast Anticancer Drug Screen. Data for the mec2-1 strain (AID 157). The following applies: S. cerevisiae mec2-1 strain, hits give high values. An outline of the steps:
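Using mec2-1 yeast: add compound, measure growth, express inhibition versus vehicle-treated cultures.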

Assay [3] can be described thus: NCI Yeast Anticancer Drug Screen. Data for the sgs1 mgt1 strain (AID 161).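 Also: 0% = growth of cultures given vehicle only.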 The settings on record: S. cerevisiae sgs1 mgt1 strain, hits give high values. An outline of the steps: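 This yeast growth screen uses a strain with defined DNA-repair lesions; compound-treated growth is compared with vehicle-treated growth.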
Assay [4] can be described thus: NCI Yeast Anticancer Drug Screen. Data for the cln2 rad14 strain (AID 165).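 Also: 0% = growth equal to vehicle treated cultures.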 The settings on record: S. cerevisiae cln2 rad14 strain, hits give high values. An outline of the steps:
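Yeast strain cln2 rad14, bearing defects in cell cycle control and DNA repair, serves as the test system; values reflect growth inhibition compared with vehicle.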

Assay [5] can be described thus: NCI Yeast Anticancer Drug Screen. Data for the bub3 strain (AID 167). The settings on record: S. cerevisiae bub3 mutant strain, hits give high values. An outline of the steps: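 Whole-cell yeast assay. The mutant strain was incubated with compounds, and growth inhibition was determined by comparison with vehicle-treated cells.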
A short description of assay [6]: NCI Yeast Anticancer Drug Screen. Data for the mlh1 rad18 strain (AID 175). The following applies: S. cerevisiae mlh1 rad18 strain growth inhibition, hits give high values. An outline of the steps: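 Steps: expose repair-defective yeast to compound; measure growth; express inhibition against vehicle-treated controls.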
The mark [7] stands for this setting: at 5.0 µM (retest, dose inferred, filed as 0.5).
[8] abbreviates: at 50.0 µM (retest, dose inferred, filed as 5.0).

Structures are written as SMILES. Several values for one entry are separate records, joined by “and”; a condition that tells them apart may be missing. Equal values may be shown once. Compounds without any hit were thinned out: in the full panel of roughly 79,000, 15% have a hit. A number with no mark means an inactive call. Activity calls are given as the source filed them. Rule as the data show it: active = growth inhibition above about 70%; inactive = the rest. Where a SMILES comes first, the peptide text is derived from it. The star is where a group is joined. Fmoc = O=C(OCC1c2ccccc2-c2ccccc21)*; Boc = CC(C)(C)OC(=O)*; OtBu = CC(C)(C)O*

`O=C(O)c1cc(O)c(O)c(O)c1`: the growth inhibition is 5.3% and 1.55% in assay [1]; -12.6% and -7.9% in assay [2] (at 50.0 µM); 2.2% and 15.6% in assay [3] (at 50.0 µM); 15.6% and -9.5% in assay [4] (at 50.0 µM); 2.25% and 2.85% in assay [5] (at 50.0 µM); 5.8% and 3% in assay [6] (at 50.0 µM).

For the compound `CC(=O)Nc1ccc(-c2ccc(NC(C)=O)cc2)cc1`, the growth inhibition in assay [1] is -24.2% and -15.2%; in assay [2] (at 50.0 µM) it was -41.9% and -24.6%; in assay [3] (at 50.0 µM) it was -26.9% and -0.95%; in assay [4] (at 50.0 µM) it was -182% and -42.9%; in assay [5] (at 50.0 µM), -24.4% and -1.45%; in assay [6] (at 50.0 µM) it was -10.1% and -21.2%.

As for `CC(C)(C)OC(=O)CCC(NC(=O)OCC1c2ccccc2-c2ccccc21)C(=O)NC(Cc1c[nH]c2ccccc12)C(=O)NC(CCCCNC(=O)OC(C)(C)C)C(=O)N1CCCC1C(=O)NCC(N)=O` (stereo unspecified) (Fmoc-E(OtBu)WK(Boc)PG-NH2; configuration not given here), the growth inhibition is -24.2% and -27.9% in assay [1]; -23.1% and -22.1% in assay [2] (at 50.0 µM); -12.7% and -17% in assay [3] (at 50.0 µM); 5.7% and 12.8% in assay [4] (at 50.0 µM); -16.6% and -4.35% in assay [5] (at 50.0 µM); -17.8% and -22.2% in assay [6] (at 50.0 µM).

With `CCC(C)C(N)C(=O)NC(CC(N)=O)C(=O)NC(CC(C)C)C(=O)NC(CCCCN)C(=O)NC(C)C(=O)NC(CC(C)C)C(=O)NC(C)C(=O)NC(C)C(=O)NC(CC(C)C)C(=O)NC(C)C(=O)NC(CCCCN)C(=O)NC(CCCCN)C(=O)NC(C(=O)NC(CC(C)C)C(N)=O)C(C)CC` (stereo unspecified), the growth inhibition in assay [2] (setting [7]) is 6%; in assay [2] (setting [8]), 100% (active); in assay [2] (at 50.0 µM), 94.2% (active); in assay [3] (setting [7]), -3%; in assay [3] (setting [8]), 99% (active); in assay [3] (at 50.0 µM) it was 93.8% (active). Besides, the growth inhibition in assay [4] (setting [7]) was 4%; in assay [4] (setting [8]), 98% (active); in assay [4] (at 50.0 µM) it was 92% (active); in assay [5] (setting [7]), -6%; in assay [5] (setting [8]), 99% (active); in assay [5] (at 50.0 µM), 93.6% (active). For the same compound, the growth inhibition in assay [6] (setting [7]) was 0%; in assay [6] (setting [8]), 99% (active); in assay [6] (at 50.0 µM) it was 92.8% (active).

For the compound `CCCCOc1ccc2nc3cc(Cl)ccc3c(Cl)c2n1`, the growth inhibition was 1.85% and -16.5% in assay [1]; -10.8% and -43.5% in assay [2] (at 50.0 µM); -9.75% and 22.9% in assay [3] (at 50.0 µM); -12.2% and 8.6% in assay [5] (at 50.0 µM); 25.8% and 3.55% in assay [6] (at 50.0 µM).

As to `CC(C)=C1C=C2CC[C@@H]3[C@](C)(CCC[C@@]3(C)C(=O)O)[C@H]2CC1`, the growth inhibition in assay [2] (setting [7]) was 3%; in assay [2] (setting [8]) it was 95% (active); in assay [2] (at 50.0 µM), 90.2% (active); in assay [3] (setting [7]), 2%; in assay [3] (setting [8]) it was 95% (active); in assay [3] (at 50.0 µM), 91% (active). In addition, the growth inhibition is -4% in assay [4] (setting [7]); 91% (active) in assay [4] (setting [8]); 90.3% (active) in assay [4] (at 50.0 µM); -1% in assay [5] (setting [7]); 94% (active) in assay [5] (setting [8]); 85.8% (active) in assay [5] (at 50.0 µM).

Take `C/C=C/c1cc2c(c(=O)o1)C(=O)[C@@H](O)[C@H](C)O2`: the growth inhibition in assay [2] (setting [7]) was 11%; in assay [2] (setting [8]) it was 21%; in assay [2] (at 50.0 µM), 2%; in assay [3] (setting [7]) it was 15%; in assay [3] (setting [8]) it was 30%; in assay [3] (at 50.0 µM) it was 34.5%. Moreover, the growth inhibition in assay [4] (setting [7]) is 8%; in assay [4] (setting [8]) it was 11%; in assay [4] (at 50.0 µM), -1.15%; in assay [5] (setting [7]), 14%; in assay [5] (setting [8]) it was 28%; in assay [5] (at 50.0 µM), 18.9%. For the same compound, the results for the growth inhibition in assay [6] (setting [7]), in assay [6] (setting [8]) and in assay [6] (at 50.0 µM) were 8%, 26% and 60.3%, respectively.

Consider `COc1ccc(N=CC2CCCCC2=O)c([N+](=O)[O-])c1` (stereo unspecified), for which the growth inhibition in assay [2] (setting [7]) was 29%; in assay [2] (setting [8]), 42%; in assay [3] (setting [7]), -1%; in assay [3] (setting [8]), 12%; in assay [4] (setting [7]), 31%; in assay [4] (setting [8]) it was 56%. Further, the growth inhibition in assay [5] (setting [7]) was 13%; in assay [5] (setting [8]), 86% (active); in assay [6] (setting [7]) it was 53%; in assay [6] (setting [8]), 61%.

Consider `CN(C)C=C(S(C)(=O)=O)S(C)(=O)=O`, for which the growth inhibition was 10.2% and -24.7% in assay [1]; -2.05% and -9.9% in assay [2] (at 50.0 µM); 20.1% and -9.85% in assay [3] (at 50.0 µM); -17.5% and 4.25% in assay [4] (at 50.0 µM); 5.8% and 14.9% in assay [5] (at 50.0 µM); 9.1% and -14.8% in assay [6] (at 50.0 µM).

Turning to `OCC1OC(n2cnc3cncnc32)C(O)C1O` (stereo unspecified), the growth inhibition in assay [2] (at 50.0 µM) was -40% and 24.9%; in assay [3] (at 50.0 µM), 13.4% and 23.4%; in assay [4] (at 50.0 µM), 12.3% and -35.8%; in assay [5] (at 50.0 µM) it was -3.65% and 22.6%; in assay [6] (at 50.0 µM), 2.15% and 29.9%.
